This passage reports binding signal results from article PMC13541613, “GHT-SELEX demonstrates unexpectedly high intrinsic sequence specificity and complex DNA binding of many human transcription factors”.

Experiment in all cases: HT-SELEX; 20 mM HEPES pH 7, 140 mM KCl, 5 mM NaCl, 1 mM K2HPO4, 2 mM MgSO4, 100 uM EGTA, ZnSO4, 0.1% Tween20; room temperature, 1 h; high values mean tight binding
Holding throughout (details): protein: ivt; tags: eGFP (N-terminal); dsDNA, one strand shown

For test [1], the target named is ZNF721 full-length (Homo sapiens, UniProt Q8TF20-2 1-923). The essentials: (§1)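 Bead-immobilised tagged transcription factor (full-length or DNA-binding-domain fragment), made in HEK293 lysate or cell-free extract, was incubated with a randomized 40-base DNA library. Binding was for 1 h at room temperature in HEPES/KCl low-stringency buffer with Tween20. After washing and heat elution, bound DNA was PCR-amplified over successive cycles and Illumina-sequenced (~3 million 60 bp reads per sample). Binding signal is a relative k-mer count in selected reads; higher means tighter binding.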

For test [2], the target named is ZNF721 DBD1 (Homo sapiens, UniProt Q8TF20-2 29-461). The essentials: as §1
Test [3] addresses ZNF721 DBD2 (Homo sapiens, UniProt Q8TF20-2 395-923). The method, boiled down:
as §1

ZNF721 full-length, sequence (Q8TF20 other isoform, or with tags, fused parts or gaps): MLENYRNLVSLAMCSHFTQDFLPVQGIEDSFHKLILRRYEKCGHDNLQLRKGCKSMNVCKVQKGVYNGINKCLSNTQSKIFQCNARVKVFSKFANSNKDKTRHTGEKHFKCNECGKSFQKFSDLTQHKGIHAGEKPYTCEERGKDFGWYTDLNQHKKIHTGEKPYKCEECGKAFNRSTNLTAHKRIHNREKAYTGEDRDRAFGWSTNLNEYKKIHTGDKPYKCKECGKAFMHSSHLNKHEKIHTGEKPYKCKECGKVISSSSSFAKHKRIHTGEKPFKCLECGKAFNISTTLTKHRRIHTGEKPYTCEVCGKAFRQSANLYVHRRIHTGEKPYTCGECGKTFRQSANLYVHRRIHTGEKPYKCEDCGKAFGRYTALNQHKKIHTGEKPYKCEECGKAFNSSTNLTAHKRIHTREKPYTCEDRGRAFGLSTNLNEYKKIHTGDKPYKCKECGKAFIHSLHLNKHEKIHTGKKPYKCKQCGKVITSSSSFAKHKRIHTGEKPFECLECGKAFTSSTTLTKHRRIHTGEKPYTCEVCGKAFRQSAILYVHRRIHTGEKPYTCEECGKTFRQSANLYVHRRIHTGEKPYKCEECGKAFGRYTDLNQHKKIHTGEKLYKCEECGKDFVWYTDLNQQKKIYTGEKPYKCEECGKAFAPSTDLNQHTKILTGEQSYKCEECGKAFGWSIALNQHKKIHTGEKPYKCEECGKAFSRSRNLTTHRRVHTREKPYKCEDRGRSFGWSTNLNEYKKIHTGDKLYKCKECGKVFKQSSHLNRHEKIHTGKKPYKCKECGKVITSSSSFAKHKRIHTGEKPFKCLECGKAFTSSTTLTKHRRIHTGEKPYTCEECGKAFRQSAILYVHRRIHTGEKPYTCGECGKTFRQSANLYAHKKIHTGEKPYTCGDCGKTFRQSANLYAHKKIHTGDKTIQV
ZNF721 DBD1, sequence (Q8TF20 17-449): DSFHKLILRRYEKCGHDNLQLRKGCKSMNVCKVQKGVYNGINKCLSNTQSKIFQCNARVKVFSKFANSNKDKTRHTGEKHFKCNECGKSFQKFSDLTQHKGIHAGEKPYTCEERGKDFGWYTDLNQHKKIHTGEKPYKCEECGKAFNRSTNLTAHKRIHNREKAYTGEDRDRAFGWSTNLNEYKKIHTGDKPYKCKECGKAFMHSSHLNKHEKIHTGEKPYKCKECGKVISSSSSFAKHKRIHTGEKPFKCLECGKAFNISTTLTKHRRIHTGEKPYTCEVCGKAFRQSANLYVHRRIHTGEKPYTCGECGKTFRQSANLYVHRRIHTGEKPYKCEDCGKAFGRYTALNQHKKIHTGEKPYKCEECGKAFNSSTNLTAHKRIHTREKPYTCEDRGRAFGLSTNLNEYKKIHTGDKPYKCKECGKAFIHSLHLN
ZNF721 DBD2, sequence (Q8TF20 383-911): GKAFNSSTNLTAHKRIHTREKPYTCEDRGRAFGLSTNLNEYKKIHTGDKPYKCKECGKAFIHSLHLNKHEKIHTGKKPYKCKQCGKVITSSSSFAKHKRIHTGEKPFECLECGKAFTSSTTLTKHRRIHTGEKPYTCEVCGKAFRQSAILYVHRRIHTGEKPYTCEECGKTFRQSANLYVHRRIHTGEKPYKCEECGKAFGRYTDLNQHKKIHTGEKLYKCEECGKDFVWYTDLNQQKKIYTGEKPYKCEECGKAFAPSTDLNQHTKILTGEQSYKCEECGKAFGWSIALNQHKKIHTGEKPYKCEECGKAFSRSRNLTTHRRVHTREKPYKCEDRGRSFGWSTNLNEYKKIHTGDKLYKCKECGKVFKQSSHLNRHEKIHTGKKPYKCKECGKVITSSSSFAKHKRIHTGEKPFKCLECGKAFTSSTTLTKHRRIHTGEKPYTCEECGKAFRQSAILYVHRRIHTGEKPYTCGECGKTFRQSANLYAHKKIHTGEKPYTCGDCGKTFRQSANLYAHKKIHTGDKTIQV

Regarding GAAGCTATAC, the values for the binding signal in test [1] and in test [2] were 0.107 relative 10-mer count and 0.143 relative 10-mer count, respectively.
Taken in the same sequence, the figures for CCCGCCCGCC were 0.128 relative 10-mer count and 0.0044 relative 10-mer count.
The like results for ACTTCATACT were, in that order, 0.154 relative 10-mer count and 0.27 relative 10-mer count.
In the case of CGGTATGAAG, the binding signal in test [1] was determined as 0.108 relative 10-mer count; in test [2], 0.15 relative 10-mer count.
On to AAGCTATACC, for which the binding signal in test [1] came to 0.227 relative 10-mer count; in test [2], 0.155 relative 10-mer count.
As for AAGAAGCTAT, the values for the binding signal in test [1] and in test [2] were 0.144 relative 10-mer count and 0.16 relative 10-mer count, respectively.
Taken in the same sequence, the figures for CTCCGCCCCC were 0.11 relative 10-mer count and 0.00537 relative 10-mer count.
Taken in the same sequence, the figures for AGTATGAAGC were 0.167 relative 10-mer count and 0.232 relative 10-mer count.
Taken in the same sequence, the figures for CCCCGACCCC were 0.24 relative 10-mer count and 0.00789 relative 10-mer count.
Consider ACTTCATACA, for which the binding signal in test [1] was 0.358 relative 10-mer count; in test [2] it was 0.393 relative 10-mer count.
The like results for ATACACTTCA were, in that order, 0.245 relative 10-mer count and 0.223 relative 10-mer count.
Regarding CCCAGCCCCC, the binding signal in test [1] is 0.163 relative 10-mer count; in test [2] it was 0.00518 relative 10-mer count.
The like results for GAAGTGTATC were, in that order, 0.279 relative 10-mer count and 0.247 relative 10-mer count.
For the sequence CCGCCCTCCC, the figures for the binding signal in test [1], in test [2] and in test [3] were 0.148 relative 10-mer count, 0.00642 relative 10-mer count and 0.00252 relative 10-mer count, respectively.
Turning to CCCCCGGCCC, the figures for the binding signal in test [1] and in test [2] were 0.102 relative 10-mer count and 0.00394 relative 10-mer count, respectively.
Taken in the same sequence, the figures for CTTCATACCA were 0.116 relative 10-mer count and 0.165 relative 10-mer count.
Taken in the same sequence, the figures for CCAGCCCCCC were 0.131 relative 10-mer count and 0.00316 relative 10-mer count.
The like results for AAAAGCTATA were, in that order, 0.177 relative 10-mer count and 0.0882 relative 10-mer count.
Turning to ATGTATGAAG, the binding signal is 0.263 relative 10-mer count in test [1] and 0.279 relative 10-mer count in test [2].
The like results for AAAGCTATAC were, in that order, 0.183 relative 10-mer count and 0.0924 relative 10-mer count.
The like results for CCCCGGCCCC were, in that order, 0.12 relative 10-mer count and 0.00358 relative 10-mer count.
The like results for ATGAAGTGTA were, in that order, 0.376 relative 10-mer count and 0.432 relative 10-mer count.
With CCCCCCCCCC, the binding signal is 0.116 relative 10-mer count in test [1] and 0.00358 relative 10-mer count in test [2].
Taken in the same sequence, the figures for ACTTCATACC were 0.377 relative 10-mer count and 0.502 relative 10-mer count.
The like results for AACCCCCACC were, in that order, 0.108 relative 10-mer count and 0.00495 relative 10-mer count.
Regarding CCCGCACCCC, the binding signal in test [1] stood at 0.193 relative 10-mer count; in test [2], 0.00784 relative 10-mer count.
The like results for CGCCGCCCCC were, in that order, 0.138 relative 10-mer count and 0.00518 relative 10-mer count.
The like results for AGCTTCATAC were, in that order, 0.196 relative 10-mer count and 0.296 relative 10-mer count.
Taken in the same sequence, the figures for CTTCATACCC were 0.221 relative 10-mer count and 0.363 relative 10-mer count.
On to GCTTCATACC, for which the binding signal was determined as 0.229 relative 10-mer count in test [1] and 0.354 relative 10-mer count in test [2].
Taken in the same sequence, the figures for AGCTTCTTTC were 0.151 relative 10-mer count and 0.125 relative 10-mer count.
The like results for CCCCTGCCCC were, in that order, 0.217 relative 10-mer count and 0.00734 relative 10-mer count.
Taken in the same sequence, the figures for CGCCCCCCCC were 0.171 relative 10-mer count and 0.00527 relative 10-mer count.
On to AGGTATGAAG, for which the binding signal in test [1] was 0.192 relative 10-mer count; in test [2] it was 0.217 relative 10-mer count.
The like results for AACCCACCCC were, in that order, 0.143 relative 10-mer count and 0.00596 relative 10-mer count.
